Bioassay records: PubChem, several laboratories
An excerpt weighted towards active compounds, which were near 4.2% of everything screened.
TIM10 inh: growth inhibitors of TIM10 yeast strain; S. cerevisiae TIM10 strain growth, BacTiter-Glo luminescence, 24 h; inhibition, % at 10 µM; actives 1.4% (n = 330,000); AID 463195;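 active = inhibition of 40% or more at the single tested concentration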;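 note: wild-type TIM10 isogenic control strain grown at permissive 25 °C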
PfHsp90 yeast 2: inhibits growth of yeast expressing Plasmodium falciparum Hsp90; S. cerevisiae expressing PfHsp90, BacTiter-Glo ATP, 48 h; yeast lacking PDR1 and PDR3 efflux regulators; inhibition, % at 9.4 µM; actives 0.32% (n = 310,000);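 active = every replicate shows inhibition above about 80%, whatever the replicate mean, limit read from the data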
tim10-1 inh: growth inhibitors of tim10-1 mutant yeast. S. cerevisiae tim10-1 ts strain growth, BacTiter-Glo, 24 h. inhibition, % at 20 µM. actives 2.2% (n = 330,000). AID 463190;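 active = inhibition of at least 40%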;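 note: mutant grown at 25 °C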
tim23-1 inh: tim23-1 yeast growth inhibition. S. cerevisiae tim23-1 growth, BacTiter-Glo luminescence, 24 h. inhibition, % at 20 µM. actives 1.3% (n = 330,000);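 active = growth inhibition of the mutant yeast at or above 50%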;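 note: temperature-sensitive mutant grown at 25 °C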
NALP3 yeast inh: inhibitors of NALP3 inflammasome in yeast | Yeast reconstituted NLRP3/ASC/caspase-1, beta-gal luminescence, 24 h | inhibition, % at 10 µM | actives 0.39% (n = 330,000) | AID 2825;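 active = inhibition of 50% or more; inactive = inhibition below 50%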
NALP1 inh: blocks the NALP1 inflammasome reconstituted in yeast; S. cerevisiae NALP1/ASC/caspase-1 growth, X-gal OD620, 72 h; inhibition, % at 10 µM; actives 0.61% (n = 280,000); AID 2071; in the data active = inhibition mostly above about 24%, no sharp cut-off; inactive = mostly below about 32%
tim10-1 conf: tim10-1 yeast growth inhibition, confirmed; shares compounds with tim10-1 inh; S. cerevisiae tim10-1 ts strain growth, BacTiter-Glo, 24 h; inhibition, % at 20 µM; actives 56% (n = 7,400); AID 463213;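 active = inhibition of yeast growth at or above a set limit in either of two repeat tests at 20 µM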;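 note: tim10-1 mutant grown at permissive 25 °C to find synthetic lethal compounds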
tim10 confirm: TIM10 yeast growth inhibition, confirmed | shares compounds with TIM10 inh | actives 63% (n = 4,600) | S. cerevisiae tim10 strain growth, BacTiter-Glo luminescence, 24 h | inhibition, % at 10 µM;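 active = inhibition of yeast growth at or above a set limit in either of two replicates at 10 µM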; note: this counterscreen used the strain with wild-type TIM10
tim23-1 conf: tim23-1 yeast growth inhibition, confirmed; shares compounds with tim23-1 inh; S. cerevisiae tim23-1 growth, BacTiter-Glo luminescence, 24 h; inhibition, % at 20 µM; actives 83% (n = 4,400);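 active = inhibition above about 39% in either of two replicate wells at 20 µM, limit read from the data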;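 note: temperature-sensitive tim23-1 mutant grown at 25 °C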
Numbers stand for hits; n = inactive; x = no result given.

SMILES	TIM10 inh	PfHsp90 yeast 2	tim10-1 inh	tim23-1 inh	NALP3 yeast inh	NALP1 inh	tim10-1 conf	tim23-1 conf	others
CC(=O)Nc1ccc(N=Cc2c(O)c3ccccc3oc2=O)cc1	n	n	n	n	n	n	x	x
CCN1CCN(C(=O)c2cc(COc3ccc(F)cc3F)on2)[C@@H](C)C1=O	n	n	n	n	n	n	x	x
CN1CCN(C(=O)C2=C[C@@H](C3CCCCC3)C[C@@H](OCCCCO)O2)CC1	n	n	n	n	n	n	x	x
CC(OC(=O)Cn1ccccc1=O)C(=O)Nc1cc(Cl)cc(Cl)c1 (centres undefined)	n	n	n	n	n	x	x	x
Cc1occc1C(=O)N/N=C/c1ccc(-c2ccccc2)cc1	43	n	59	63	n	n	56	57	tim10 confirm=41
N/C(Cc1ccc([N+](=O)[O-])cc1)=N\OC(=O)c1cccc(Br)c1	95	n	70	91	n	n	43	86	tim10 confirm=95
CC(=O)Nc1ccc(N2CCCCC2)c(C(=O)Nc2cccc(C)c2)c1	n	n	43	54	n	n	57	50
CN(C)CCN(C)Cc1c2ccccc2c(CN(C)CCN(C)C)c2ccccc12	n	n	47	58	n	n	36	56
Cc1c(C2(O)CCCCC2)[nH]c2cc(C(F)(F)F)ccc12	n	n	42	56	n	x	n	64
O=C(CSc1ccc(Cl)cc1)N/N=C/c1ccc([N+](=O)[O-])o1	n	n	62	55	n	n	37	57
N/C(=N\OC(=O)c1ccc(=O)n(Cc2ccc(Cl)cc2)c1)c1ccccn1	54	x	67	53	n	n	60	48	tim10 confirm=53
COc1ccc(/C=C/C(=O)NC(=S)Nc2cc([N+](=O)[O-])ccc2O)cc1OC	n	n	n	n	n	n	x	x
CCOC(=O)C1=CN(Cc2cccc(F)c2)S(=O)(=O)N(C)C1c1ccccc1 (centres undefined)	n	n	n	n	x	x	x	x
O=C(NC1CCC(O)CC1)c1cccnc1Sc1ccccc1Cl (centres undefined)	n	n	n	n	n	n	x	x
CCSc1nnc(NC(=O)c2cc(C)nc3ccccc23)s1	n	n	n	n	n	n	x	x
CCSc1ccccc1C(=O)n1nnc2ccccc21	n	n	55	59	n	x	49	70
O=C1c2ccccc2C(=O)c2c1oc(C(F)(F)F)c2C(=O)c1ccccc1	78	n	80	80	n	n	72	76	tim10 confirm=92
Cc1cccc(NC(=S)NC2CCCCC2)n1	50	n	41	52	n	n	n	50	tim10 confirm=44
CCC(C)NC(=O)CC(c1ccccc1)c1cc(C)ccc1O (centres undefined)	n	n	n	n	n	n	x	x
NC(=O)c1c(NC(=O)c2cccs2)sc2c1CCCCCC2	n	n	46	59	n	n	n	58
COc1ccc(S(=O)(=O)N2CCC(C(=O)NC3CCCCC3)CC2)cc1OC	n	n	n	n	n	x	x	x
O=c1c2ccccc2oc2ccc(-c3ccc4[nH]ccc4c3)cc12	41	n	42	62	n	x	39	74	tim10 confirm=66
Cc1cc(N2CCN(C)CC2)nc2ccc(NC(=O)c3ccccc3F)cc12	n	n	n	n	n	n	x	x
COc1ccccc1OCC(=O)Nc1ccc(S(=O)(=O)N2CCCCCC2)cc1	n	n	n	n	n	n	x	x
O=c1c2ccccc2oc2cc(-c3ccc4cc[nH]c4c3)ccc12	n	n	n	n	n	x	x	x
COc1ccc(/C=N/Nc2nc(-c3cccnc3)nc3ccccc23)cc1OC	n	n	n	n	n	n	x	x
Cc1ccc(-n2c(SCC(N)=O)nc3c(c2=O)C2(CCCC2)Cc2ccccc2-3)cc1	n	n	49	52	n	x	36	44
O=C(Nc1ncc(Cc2ccccc2)s1)c1cccs1	52	n	51	72	n	n	50	52	tim10 confirm=61
